# From PubChem BioAssay
# Unmarked numbers belong to inactive results. For some of these results: Results with a measured potency or affinity are listed apart. Active and inactive are the calls of the source. Unless noted, no rule for the calls is given here.
# Assays:
# [1] = antimalarial activity against Dd2 strain (AID 2302;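 active = growth inhibition above 50% at the single 2 µM test dose, taken to imply half-maximal potency below 2 µM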;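 also: 0% = DMSO untreated growth and 100% = chloroquine plus artemisinin killed control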); details: P. falciparum Dd2 in RBCs, LDH growth readout, 72 h; at 2 µM; active compounds read high
# [2] = HepG2 cytotoxicity, primary screen, cytotoxicity control for P. falciparum antimalarial project, cell-based, ATP luminescence (AID 2303;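 active = inhibition above 50%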;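 also: 0% = DMSO wells and 100% = digitonin-killed cells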); details: HepG2 viability, 24-48 h, at 10 µM, active compounds read high
# [3] = target: L-lactate dehydrogenase (Plasmodium falciparum (isolate CDC / Honduras)) (UniProt Q27743); test: PfLDH activity inhibition – cell lysate, 3D7 strain, counter-screen for P. falciparum growth inhibition project (AID 2304);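 also: 0% = vehicle and 100% = reference inhibitor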; details: P. falciparum 3D7 crude extract, LDH APAD/NBT absorbance; at 2 µM; active compounds read high
# [4] = inhibition of 3D7 malaria parasite growth – strain 3D7 (AID 2306);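 also: 0% = DMSO wells and 100% = chloroquine plus artemisinin control wells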; details: P. falciparum 3D7 erythrocytic growth, LDH absorbance, 72 h; at 2 µM; active compounds read high
# [5] = target: Calcium-dependent protein kinase 1 (Plasmodium falciparum (isolate 3D7)) (UniProt P62344); test: PfCDPK1 kinase inhibitors, biochemical, TCAMS library (AID 1159585; cut-off not given, nearly all actives have IC50 up to about 0.98 µM;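 also: inhibitors leave more ATP so luminescence rises with inhibition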); details: recombinant PfCDPK1, Kinase-Glo ATP depletion luminescence
# [6] = target: Plasmodium falciparum protein kinase 6 (PK6, PF3D7_1337100) (UniProt Q8IDW1); test: PfPK6 kinase inhibitors, biochemical, TCAMS library (AID 1159586); details: recombinant PfPK6, Kinase-Glo ATP depletion luminescence
# [7] = target: Protein kinase 7 (PK7), Plasmodium falciparum 3D7 (PF3D7_0213400) (UniProt Q7YTF7); test: inhibition of Plasmodium PK7 catalytic activity – biochemical, TCAMS antimalarial set, Kinase-Glo luminescence (AID 1159587); details: recombinant PfPK7, Kinase-Glo ATP depletion luminescence
# [8] = target: Calcium-dependent protein kinase 4 (Plasmodium falciparum (isolate 3D7)) (UniProt Q8IBS5); test: PfCDPK4 kinase inhibitors, biochemical, TCAMS library (AID 1159588; cut-off not given, nearly all actives have IC50 up to about 0.91 µM); details: recombinant PfCDPK4, Kinase-Glo ATP depletion luminescence
# Chain of Calcium-dependent protein kinase 4 (Plasmodium falciparum (isolate 3D7)) (Q8IBS5 whole entry, looked up): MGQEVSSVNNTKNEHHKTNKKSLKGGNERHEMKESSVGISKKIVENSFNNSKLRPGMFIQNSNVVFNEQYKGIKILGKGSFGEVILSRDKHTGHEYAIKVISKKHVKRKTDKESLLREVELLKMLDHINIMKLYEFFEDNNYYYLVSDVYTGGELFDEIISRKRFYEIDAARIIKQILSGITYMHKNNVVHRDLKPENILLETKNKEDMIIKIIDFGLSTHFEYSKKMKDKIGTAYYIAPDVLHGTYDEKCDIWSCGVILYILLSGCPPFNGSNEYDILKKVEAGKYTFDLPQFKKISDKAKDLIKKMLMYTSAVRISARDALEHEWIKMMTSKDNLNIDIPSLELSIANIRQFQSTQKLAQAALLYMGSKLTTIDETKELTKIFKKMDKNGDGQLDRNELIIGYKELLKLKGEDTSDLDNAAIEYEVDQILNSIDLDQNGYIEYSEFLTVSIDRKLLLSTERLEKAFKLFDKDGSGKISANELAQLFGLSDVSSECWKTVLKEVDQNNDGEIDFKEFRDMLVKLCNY
# Chain of Protein kinase 7 (PK7), Plasmodium falciparum 3D7 (PF3D7_0213400) (Q7YTF7 1-343): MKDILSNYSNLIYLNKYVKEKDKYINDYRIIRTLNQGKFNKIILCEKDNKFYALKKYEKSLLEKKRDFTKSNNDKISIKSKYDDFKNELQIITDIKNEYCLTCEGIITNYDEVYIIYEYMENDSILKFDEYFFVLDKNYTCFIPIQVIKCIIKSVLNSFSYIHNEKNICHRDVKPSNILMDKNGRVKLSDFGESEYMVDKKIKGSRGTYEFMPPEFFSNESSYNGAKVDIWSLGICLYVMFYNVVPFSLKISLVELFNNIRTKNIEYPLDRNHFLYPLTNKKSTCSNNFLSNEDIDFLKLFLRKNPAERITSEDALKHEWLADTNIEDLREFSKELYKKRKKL
# Chain of Plasmodium falciparum protein kinase 6 (PK6, PF3D7_1337100) (Q8IDW1 1-305): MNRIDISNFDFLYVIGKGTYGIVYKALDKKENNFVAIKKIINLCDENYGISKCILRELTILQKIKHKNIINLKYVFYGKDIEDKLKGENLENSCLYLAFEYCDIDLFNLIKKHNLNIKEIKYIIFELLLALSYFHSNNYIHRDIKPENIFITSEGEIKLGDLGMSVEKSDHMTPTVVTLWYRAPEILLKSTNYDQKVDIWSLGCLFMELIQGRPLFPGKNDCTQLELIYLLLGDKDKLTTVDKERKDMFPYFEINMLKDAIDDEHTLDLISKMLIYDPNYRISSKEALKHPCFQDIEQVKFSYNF
# Chain of L-lactate dehydrogenase (Plasmodium falciparum (isolate CDC / Honduras)) (Q27743 whole entry, looked up): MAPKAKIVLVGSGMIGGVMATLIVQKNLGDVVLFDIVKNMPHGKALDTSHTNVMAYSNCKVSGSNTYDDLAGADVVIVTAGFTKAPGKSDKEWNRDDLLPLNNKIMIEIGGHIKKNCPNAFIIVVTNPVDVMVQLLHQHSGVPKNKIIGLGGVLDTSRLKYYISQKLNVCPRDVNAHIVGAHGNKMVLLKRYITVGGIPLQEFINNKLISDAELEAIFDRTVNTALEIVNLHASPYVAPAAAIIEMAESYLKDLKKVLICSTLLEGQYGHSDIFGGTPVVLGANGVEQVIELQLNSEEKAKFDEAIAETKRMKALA
# Chain of Calcium-dependent protein kinase 1 (Plasmodium falciparum (isolate 3D7)) (P62344 whole entry, looked up): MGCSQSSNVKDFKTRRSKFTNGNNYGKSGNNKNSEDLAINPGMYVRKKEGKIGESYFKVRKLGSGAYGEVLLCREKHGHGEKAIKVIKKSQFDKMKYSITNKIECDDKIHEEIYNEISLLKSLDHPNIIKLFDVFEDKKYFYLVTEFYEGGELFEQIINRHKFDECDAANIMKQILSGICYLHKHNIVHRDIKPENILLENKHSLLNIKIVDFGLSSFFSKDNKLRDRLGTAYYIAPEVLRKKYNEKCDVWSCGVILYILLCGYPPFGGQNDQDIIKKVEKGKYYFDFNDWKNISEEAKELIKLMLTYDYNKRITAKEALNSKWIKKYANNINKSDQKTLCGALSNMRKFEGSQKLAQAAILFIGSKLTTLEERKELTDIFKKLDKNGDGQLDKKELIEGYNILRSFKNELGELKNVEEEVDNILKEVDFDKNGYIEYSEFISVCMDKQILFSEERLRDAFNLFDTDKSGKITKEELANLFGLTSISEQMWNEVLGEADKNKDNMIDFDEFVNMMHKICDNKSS
SMILES,growth inhibition [1],inhibition [2],inhibition [3],growth inhibition [4],outcome [5],outcome [6],outcome [7],outcome [8]
CCc1cc(=O)[nH]c(-n2nc(C)cc2NC(=O)CC(c2ccccc2)c2ccccc2)n1,75% (active),37%,4%,92% (active),inactive,inactive,inactive,inactive
COc1ccc(NC(=O)Nc2ccc(-c3ccncc3)c(C(F)(F)F)c2)cc1N1CCN(C)CC1,62% (active),5%,2%,101% (active),inactive,inactive,inactive,inactive
COc1ccc(Nc2nc(NC3CCCC3)cc(-c3ccc(OC)cc3)n2)cc1,15%,12%,2%,86% (active),inactive,inactive,inactive,inactive
O=C(Nc1ccc(NC2=NCCN2)cc1)Nc1ccc(NC2=NCCN2)cc1,72% (active),-6%,-1%,88% (active),inactive,inactive,inactive,inactive
CCOC(=O)Cn1ccc2c(NCc3ccccc3)nc(C)nc21,0%,64% (active),-1%,96% (active),inactive,inactive,inactive,inactive
Cc1sc(CNCCCNc2cc(=O)c3ccccc3[nH]2)c(I)c1C,48%,-10%,-4%,94% (active),inactive,inactive,inactive,inactive
Cn1cccc1C(=O)NCC(CCNc1cc(=O)c2ccccc2[nH]1)NCc1cc(Br)cc(Br)c1 (stereo not given),52% (active),-3%,-2%,92% (active),inactive,inactive,inactive,inactive
CNCc1ccc(-c2cccc(CNCc3ccc(-c4ccccc4)cc3)c2)c(C(=O)OC)c1,19%,25%,3%,92% (active),inactive,inactive,inactive,inactive
CC(CCc1ccccc1)NCC(O)c1ccc2c3c(cccc13)C(=O)N2C (stereo not given),57% (active),37%,-2%,99% (active),inactive,inactive,inactive,inactive
NC1CCN(Cc2cccc(-c3ccc(-c4nc5ccccc5[nH]4)cc3)c2)C1 (stereo not given),58% (active),24%,-7%,100% (active),inactive,inactive,inactive,inactive
COc1cccc(OC)c1C(=O)Nc1cccc(-c2nn3ccccc3c2-c2ccnc(Nc3cccc(F)c3)n2)c1,38%,3%,8%,95% (active),inactive,inactive,inactive,inactive
O=c1c2sc(-c3ccc(Cl)cc3)cc2ncn1Cc1ccc(OCCN2CCCC2)c2ccccc12,81% (active),38%,1%,100% (active),inactive,inactive,inactive,inactive
O=C(/C=C/c1ccc(Cl)c(Cl)c1)NCCCCCN1CCCN(C(=O)Nc2ccc(Cl)c(Cl)c2)CC1,2%,55% (active),2%,100% (active),inactive,inactive,inactive,inactive
CCCCCCn1c(Sc2ccc(C#N)c([N+](=O)[O-])c2)nnc1-c1ccc(N(C)C)cc1,25%,-1%,7%,92% (active),inactive,inactive,inactive,inactive
COc1cc(CN2CCC(N3CCc4cc(NC(=O)c5cc(C)on5)ccc43)C2)ccc1F (stereo not given),96% (active),1%,0%,91% (active),inactive,inactive,inactive,inactive
O=C(NCCCCCN1CCC(c2c[nH]c3ccccc23)CC1)Nc1ccc(Br)cc1,-4%,24%,1%,91% (active),inactive,inactive,inactive,inactive
CC(C)COc1ccc(C(O)C(CN2CCCCC2)c2ccccc2)cc1 (stereo not given),89% (active),11%,-11%,93% (active),inactive,inactive,inactive,inactive
COc1cc(NCCCNCc2cn(S(=O)(=O)c3ccccc3)c3ccccc23)nc2ccccc12,77% (active),36%,4%,101% (active),inactive,inactive,inactive,inactive
CN1CCN(CC2(Nc3nccc(NCCc4cn(C)c5ccccc45)n3)CCCCC2)CC1,41%,67% (active),2%,91% (active),inactive,inactive,inactive,inactive
CC(C)[C@H](NCC(=O)c1ccccc1)C(=O)O,0%,6%,-3%,99% (active),inactive,inactive,inactive,inactive
